Assay outcomes as filed in PubChem BioAssay.
The list is not random: actives were taken first. Their share in the collection is about 19%.
DT40 TDP1 CPT = DT40-hTDP1 cell growth loss with CPT. chicken DT40 Tdp1-/-;hTDP1 cells + 20 nM CPT, ATP luminescence, 48 h. Potency, µM (highest dose often 46.2 µM), for the others: at the highest dose activity change, negative = growth inhibition, most hits filed as inhibitors. actives 12% (n = 420,000). AID 686979; further: potency means the concentration at half of the fitted maximal effect; nearly all actives have a fitted effect of over 55% in size
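Chicken DT40 Tdp1-/- cells stably complemented with human TDP1 were seeded at 400 cells/well in medium containing 20 nM camptothecin, exposed to pin-transferred compounds, and grown at 37 °C for at least 48 hr. Viability was read as ATP luminescence.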
TDP1 cell noCPT = qHTS for Inhibitors of human tyrosyl-DNA phosphodiesterase 1 (TDP1): qHTS in cells in absence of CPT. DT40 Tdp1-/- hTDP1 cells, no CPT, ATP luminescence, 48 h. Potency, µM (highest dose often 46.2 µM), without a hit: top-dose activity change, negative = growth inhibition, usual class: inhibitors. actives 15% (n = 420,000). AID 686978, 2013; further: potency means the concentration at half of the fitted maximal effect; nearly all actives have a fitted effect of over 55% in size
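Chicken DT40 Tdp1-/- cells complemented with human TDP1, screened without camptothecin (DMSO vehicle only), 400 cells/well. Compounds pin-transferred, cells incubated at 37 °C for at least 48 hr. Growth read as ATP-dependent luminescence (CellTiter-Glo, 30 min at RT).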
HT1080-NT tox = kills 2HG-producing HT-1080-NT fibrosarcoma cells; HT-1080-NT fibrosarcoma viability, CellTiter-Glo ATP luminescence, 48 h; Potency, µM (highest dose often 46.1 µM), for the others: at the top dose activity, negative = less viability, most hits filed as cytotoxic; actives 1.6% (n = 360,000); AID 686970;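 further: NT is the 2HG producing partner of a matched IDH1 knockdown line; potency means the concentration at half of the fitted maximal effect; 0% = DMSO-treated cells and -100% = media-only wells without cells; nearly all actives have a fitted effect of over 55% in size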
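HT-1080-NT; 750 cells/well; 5% FBS RPMI; 48 h compound, 37 degrees C; CellTiter-Glo luminescence; curve fitting and curve-class assignment.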
IL-1B inflam inh = inflammasome signaling inhibition, IL-1 beta readout; actives 4.7% (n = 360,000); activity change, % at 57.5 µM; THP-1 LPS/ATP IL-1B secretion, AlphaLISA, 16 h; hits give low values; AID 743279; in the data active means activity change below about -50%; inconclusive means mostly about -30% to -49%
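Secreted IL-1B measured by AlphaLISA bead assay after 16 h compound exposure of THP-1 cells; compounds (final up to 57.5 uM) added 1 h before LPS (250 ng/mL) and ATP (1.25 mM) stimulation; lower signal means less secretion.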
HT1080 IDH1KD tx = kills HT-1080 cells with IDH1 knockdown; HT-1080 IDH1 knockdown viability, ATP luminescence, 48 h; Potency, µM (top dose mostly 46.1 µM), for inactives: at the top dose activity, negative = toxicity, most hits filed as cytotoxic; actives 2% (n = 360,000);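 further: potency means the concentration at half of the fitted maximal effect; 0% = DMSO wells and -100% = cell-free medium wells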
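After a 2 h attachment period, IDH1KD HT-1080 cells took pin-transferred compound for 48 h at 37 °C; ATP-based luminescence after 10 min room-temperature reagent incubation reported viability.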
ELG1 repair inh = inhibitors of ELG1-dependent DNA repair in HEK293T cells; HEK293T ELG1-luciferase reporter, luminescence, 16 h; DNA damage induced by 5-fluorouridine; Potency, µM (series often up to 46.1 µM), for the others: top-dose activity change, negative = inhibition, usual class: inhibitors; actives 2.3% (n = 330,000); AID 504467; further: potency means the concentration at half of the fitted maximal effect; nearly all actives have a fitted effect of over 55% in size
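Step one: seed 2,000 cells per well. Step two: pin-transfer compound or DMSO alongside 5-fluorouridine. Step three: incubate 16 hr, 37 °C, 5% CO2. Step four: add ONE-Glo, wait 30 min, read luminescence.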
Numbers without * were called inactive; [ ] = remark or other dose. Unless noted, the call rests on the fitted dose curve; in most records, active means well fitted curve in the direction sought with a large enough effect; inconclusive means small, poorly fitted or top-dose-only effect, or another doubt; inactive means no such curve, though single readings can be large; an effect the other way counts as inactive or inconclusive. Unless noted, on the % scale 0 is the no-effect control and ±100 the full control effect.

`COCCNC(=O)c1cc2c(-c3ccccc3F)nn(C)c2s1` gave DT40 TDP1 CPT -25.0%, TDP1 cell noCPT -23.0%, HT1080-NT tox -7.3%, IL-1B inflam inh -54.0*, HT1080 IDH1KD tx -15.7% and ELG1 repair inh inconclusive.
COC(=O)c1ccc2c(c1)NC(=O)CS2 was read as DT40 TDP1 CPT -23.1%, TDP1 cell noCPT -19.2%, HT1080-NT tox 10.3%, IL-1B inflam inh 12.5, HT1080 IDH1KD tx 9.3% and ELG1 repair inh 4.3%.
For CCOC(=O)c1c(NC(=O)/C=C/c2ccc(Cl)cc2)sc2c1CCC(C)C2 (stereo not given) the results were DT40 TDP1 CPT 11.3% and TDP1 cell noCPT -0.7%.
Screening COc1ccc(CCNC(=O)C(=O)NCC2OCCN2S(=O)(=O)c2ccc(Br)cc2)cc1OC (stereo not given) returned DT40 TDP1 CPT 3.2%, TDP1 cell noCPT 7.4%, HT1080-NT tox 0.2%, IL-1B inflam inh 0.0, HT1080 IDH1KD tx -4.5% and ELG1 repair inh 20.6µM*.
Screening CC(=O)N1N=C(c2ccc(Cl)cc2)CC1c1ccco1 (stereo not given) returned DT40 TDP1 CPT 16.4µM*, TDP1 cell noCPT inconclusive, HT1080-NT tox -4.0%, IL-1B inflam inh -9.9, HT1080 IDH1KD tx -1.8% and ELG1 repair inh inconclusive.
`O=C(/C=C/c1ccccc1)NCCc1c[nH]c2ccccc12` gave DT40 TDP1 CPT -4.3%, TDP1 cell noCPT -1.7%, HT1080-NT tox -26.6%, IL-1B inflam inh 46.6 and HT1080 IDH1KD tx -14.8%.
`COc1cccc(/C=N/NC(=O)c2ccc(N3CCCC3=O)cc2)c1` gave DT40 TDP1 CPT inconclusive, TDP1 cell noCPT 23.1µM*, HT1080-NT tox inconclusive, IL-1B inflam inh -28.7, HT1080 IDH1KD tx inconclusive and ELG1 repair inh 2.1%.
CC1(C)Cc2ccccc2-c2nc(NCCCO)n(-c3ccccc3)c(=O)c21 was read as DT40 TDP1 CPT 23.1µM*, TDP1 cell noCPT 14.6µM*, HT1080-NT tox 5.5%, IL-1B inflam inh -8.3, HT1080 IDH1KD tx 0.9% and ELG1 repair inh inconclusive.
`O=[N+]([O-])c1cccc2c(N3CCCC3)ccnc12` gave DT40 TDP1 CPT 8.2µM*, TDP1 cell noCPT 8.2µM*, HT1080-NT tox -27.3%, IL-1B inflam inh -63.8*, HT1080 IDH1KD tx inconclusive and ELG1 repair inh inconclusive.
`O=C1c2cc(Br)ccc2OC2C=CC=CC12` (stereo not given) gave DT40 TDP1 CPT -5.8%, TDP1 cell noCPT -15.3%, HT1080-NT tox -1.2%, IL-1B inflam inh 10.6, HT1080 IDH1KD tx 0.5% and ELG1 repair inh inconclusive.
For COc1ccc(NC(=O)COc2cccc3c2CCN(C)C3=O)c(OC)c1 the results were DT40 TDP1 CPT 13µM*, TDP1 cell noCPT inconclusive, HT1080-NT tox -1.5%, IL-1B inflam inh 0.0, HT1080 IDH1KD tx -0.1% and ELG1 repair inh -9.8%.
`CCOC(=O)c1ccc(NC(=O)CN2Cc3ccccc3C2=O)cc1` gave DT40 TDP1 CPT -23.5% and TDP1 cell noCPT -16.1%.
For COc1ccc(N(Cc2ccccc2)C(=O)OC(C)(C)C)c(C(=O)N(C)OC)c1 the results were DT40 TDP1 CPT inconclusive, TDP1 cell noCPT inconclusive, HT1080-NT tox -0.9%, IL-1B inflam inh -9.4, HT1080 IDH1KD tx 2.5% and ELG1 repair inh 5.7%.
CCOc1cccc(CNc2ccc(O)cc2)c1OCc1ccccc1Cl was read as DT40 TDP1 CPT 13µM*, TDP1 cell noCPT 11.6µM*, HT1080-NT tox inconclusive, IL-1B inflam inh -4.6, HT1080 IDH1KD tx inconclusive and ELG1 repair inh 18.4µM*.
For CN(Cc1ccccc1)C(=O)c1ccc(NC(=O)Cc2ccc(NC(=O)C3CCCN(C(=O)C4CCCC4)C3)cc2)cc1 (stereo not given) the results were DT40 TDP1 CPT inconclusive, TDP1 cell noCPT inconclusive, HT1080-NT tox -5.6%, IL-1B inflam inh 0.0 and HT1080 IDH1KD tx -9.3%.
CN(C)S(=O)(=O)c1ccc(-c2cn3ccccc3n2)cc1 was read as DT40 TDP1 CPT -29.5%, TDP1 cell noCPT inconclusive, HT1080-NT tox inconclusive, IL-1B inflam inh 7.7, HT1080 IDH1KD tx inconclusive and ELG1 repair inh inconclusive.
O=c1oc(CCCO)cc2ccc(C#CC3(O)CCCCC3)cc12 was read as DT40 TDP1 CPT inconclusive, TDP1 cell noCPT 18.4µM*, HT1080-NT tox -3.8%, IL-1B inflam inh 26.4, HT1080 IDH1KD tx 2.0% and ELG1 repair inh inconclusive.
Cc1cccc2cc(-c3ccccc3)c(-c3ccccc3)c[n+]12 was read as DT40 TDP1 CPT 8.2µM*, TDP1 cell noCPT 7.31µM*, HT1080-NT tox inconclusive, IL-1B inflam inh -3.3, HT1080 IDH1KD tx inconclusive and ELG1 repair inh -24.6%.
CC(C)(C)c1ccc(C(=O)Nc2ccc(F)cc2)s1 was read as DT40 TDP1 CPT 0.2%, TDP1 cell noCPT 14.6µM*, HT1080-NT tox -18.9%, IL-1B inflam inh -61.8*, HT1080 IDH1KD tx -20.2% and ELG1 repair inh inconclusive.
Screening CCc1nc2c(OCCOc3ccc(F)cc3)cccn2c1N(C)C(=O)C(C)C returned DT40 TDP1 CPT inconclusive, TDP1 cell noCPT 16.4µM*, HT1080-NT tox 1.4%, IL-1B inflam inh -7.6 and HT1080 IDH1KD tx 1.6%.
COc1ccc(CCNC(=O)c2ccc3c(c2)CCN3S(C)(=O)=O)cc1OC was read as DT40 TDP1 CPT -12.4% and TDP1 cell noCPT inconclusive.
For CCCc1ccc(OCc2ccccc2)c2c(=O)cc(C(=O)OCC)oc12 the results were DT40 TDP1 CPT 20.5%, TDP1 cell noCPT -2.1%, HT1080-NT tox 4.6%, IL-1B inflam inh 3.1, HT1080 IDH1KD tx 2.5% and ELG1 repair inh -2.6%.
`O=c1cnc2cnc(N3CCOCC3)nc2n1C[C@H]1CCCO1` gave DT40 TDP1 CPT -3.5% and TDP1 cell noCPT -28.8%.
Cc1nc2scc(C)n2c(=O)c1S(=O)(=O)Nc1ccc(OC(F)(F)F)cc1 was read as DT40 TDP1 CPT 20.6µM*, TDP1 cell noCPT 14.6µM*, HT1080-NT tox -18.8%, IL-1B inflam inh 14.1, HT1080 IDH1KD tx -14.3% and ELG1 repair inh 2.8%.
CC(=O)c1cc(-c2ccccc2)n(CCC(=O)NC(C)(C)C)c1C was read as DT40 TDP1 CPT 0.9%, TDP1 cell noCPT -19.6%, HT1080-NT tox 8.8%, IL-1B inflam inh 58.3, HT1080 IDH1KD tx 0.8% and ELG1 repair inh 18.0%.
COc1ccc(S(=O)(=O)N(CC(=O)Nc2ccc(OC)cc2OC)c2ccc(Cl)cc2)cc1 was read as DT40 TDP1 CPT 23.1µM* and TDP1 cell noCPT 25.9µM*.
